# Several values for one entry are separate records, joined by “and”; a condition that tells them apart may be missing. Equal values may be shown once. The campaign covered roughly 350,000 compounds. About 990 (0.28%) were called active. Roughly 2% stayed inconclusive and do not appear here. Calls follow the shape of the dose curve; as a rule, active = well fitted inhibition curve with a large enough effect; inconclusive = small, poorly fitted or top-dose-only effect; inactive = no such curve, though single readings can be large or run the other way. The list comes from a sample in which actives are over-represented; it also holds similar structures and randomly drawn compounds. Some compounds were tested as several samples or in several runs, with calls that do not always agree.
# Target: Tyrosyl-DNA phosphodiesterase 1 (Homo sapiens) (UniProt Q9NUW8)
# Assay: qHTS Assay for Inhibitors of Tyrosyl-DNA Phosphodiesterase (TDP1); also: nearly all actives have a fitted effect of over 40% in size
# Conditions: recombinant TDP1, AlphaScreen DNA substrate cleavage; series mostly up to 130 µM; activity change, negative = inhibition: at the top concentration
# Text: NIH Molecular Libraries Probe Production Network [MLPCN]
# NIH Chemical Genomics Center [NCGC]
# Assay Provider: Yves Pommier and Christophe Marchand, National Cancer Institute
# Assay Title: qHTS Assay for Inhibitors of Tyrosyl-DNA Phosphodiesterase (TDP1); also: nearly all actives have a fitted effect of over 40% in size
# Human tyrosyl-DNA phosphodiesterase I (Tdp1) is a rational anticancer target because this enzyme is involved in the repair of DNA lesions created by the trapping of human DNA topoisomerase I (Top1) following treatment by anticancer agents such as camptothecins. Recombinant Tdp1 was expressed and purified from E. coli in the laboratory (Anthony et al, Nucleic Acids Research, 2007, Vol. 35, 4474-4484). A Tdp1 DNA substrate bearing a 5' biotin and a 3' phospho-tyrosine was obtained by custom synthesis. This oligonucleotidic DNA substrate was subsequently coupled to a fluorescein isothiocyanate (FITC) group via the free amino group present on the phospho-tyrosine. Tdp1 was screened against the NCGC small molecule library using the AlphaScreen (AS) detection method in which a streptavidin donor AS bead is bound at the 5' end and an anti-FITC AS acceptor bead is bound at the 3' end of the DNA oligonucleotidic substrate. In the presence of Tdp1, the enzyme cleaves the tyrosine-FITC group, leaving a 3' end phosphate on the DNA substrate. This cleavage reaction results in a loss of signal in AS.
# [1] 3 ul of buffer is dispensed in columns 3 & 4 as negative control (no enzyme and maximum signal),
# [2] 3 ul of enzyme (1 nM final) is dispensed in columns 1,2, 5-48,
# [3] 1 ul of substrate (15 nM final) is dispensed throughout the plate,
# [4] 1 ul of AS donor/acceptor bead mix (10 ug/ml final) is dispensed throughout the plate
# 3 ul of Tdp1 enzyme is dispensed to 1536-well Kalypsys black solid bottom plates. Compounds and controls (23 nl) are transferred via Kalypsys Pin Tool. The plates are incubated for 15 min at room temperature, and then 1 ul of substrate is added to start the reaction. After 5 min incubation at room temperature, 1 ul of AS donor/acceptor bead mix is added and the plates are further incubated for 10 min at room temperature. The detection is then performed on a PerkinElmer Envision reader.
# % is scaled to controls: 0 for no effect and ±100 for the full control effect; potency is read from the fitted curve at half-maximal effect.
# Sequence of Tyrosyl-DNA phosphodiesterase 1 (Homo sapiens) (Q9NUW8 whole entry, looked up): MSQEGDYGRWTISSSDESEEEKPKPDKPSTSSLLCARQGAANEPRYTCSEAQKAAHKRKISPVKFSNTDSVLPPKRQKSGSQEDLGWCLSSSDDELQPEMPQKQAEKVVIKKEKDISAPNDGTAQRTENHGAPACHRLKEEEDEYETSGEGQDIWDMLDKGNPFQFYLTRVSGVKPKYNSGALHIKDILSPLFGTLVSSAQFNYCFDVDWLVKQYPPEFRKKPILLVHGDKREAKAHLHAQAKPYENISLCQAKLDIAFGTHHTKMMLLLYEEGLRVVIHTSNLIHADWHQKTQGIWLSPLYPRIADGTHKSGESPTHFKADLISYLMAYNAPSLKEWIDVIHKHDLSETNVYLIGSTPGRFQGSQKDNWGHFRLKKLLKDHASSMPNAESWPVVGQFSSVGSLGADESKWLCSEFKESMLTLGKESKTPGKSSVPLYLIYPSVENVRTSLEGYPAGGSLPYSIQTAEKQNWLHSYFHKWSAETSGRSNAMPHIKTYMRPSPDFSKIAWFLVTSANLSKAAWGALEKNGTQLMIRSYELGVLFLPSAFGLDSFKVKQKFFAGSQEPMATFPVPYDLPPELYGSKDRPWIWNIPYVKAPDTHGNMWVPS
SMILES,"activity change, negative = inhibition",Potency
O=C(Nc1nc(-c2cccnc2)cs1)c1ccccc1F,-1.15% (inactive),–
Cc1cc(C(=O)OCC(=O)N2c3ccccc3NC(=O)C2(C)C)c(C)n1-c1ccccc1,10.8% (inactive),–
COC(=O)c1ccc(NC(=O)c2cnn(-c3ccc(Cl)cc3)c2C2CCN(C(=O)OC(C)(C)C)CC2)cc1,-1.06% (inactive),–
CCN1CCN(C(c2ccc(C)cc2)c2c(O)cc(C)n(Cc3ccco3)c2=O)CC1 (stereo unspecified),5.41% (inactive),–
Cc1ccc2nc(-c3ccncc3)cc(C(=O)Nc3ccncc3)c2c1,4.27% (inactive),–
Cc1cc2c(s1)c1cnn(Cc3c(F)cccc3Cl)c(=O)c1n2C,0.134% (inactive),–
CCN(CCCNC(=O)c1ccc(Sc2ccc(C)cc2)c(NC(C)=O)c1)c1cccc(C)c1,7.79% (inactive),–
Cc1ccc(OCc2cc(C(=O)N(C)CCc3ccccc3)no2)cc1C,–,50.1 µM (active)
CC(C)c1ccc(NC(=O)C2CCN(c3nc(-c4ccc(C(C)C)cc4)no3)CC2)cc1,8.11% (inactive),–
O=C(Cc1ccc([N+](=O)[O-])cc1)N/N=C/c1ccco1,0% (inactive),–
Cc1ccc(Nc2nc(N3CCOCC3)nc(N3CCOCC3)n2)cc1Cl,–,22.4 µM (active)
O=Cc1ccc(OCc2cn3ccccc3n2)cc1,-7.14% (inactive),–
CNS(=O)(=O)c1cccc(C(=O)OCC(=O)N2c3ccccc3NC(=O)C2(C)C)c1,–,31.6 µM (active)
CSc1nnc(SCc2nc3sc(C(=O)O)c(C)c3c(=O)[nH]2)s1,–,22.4 µM (active)
CCc1ccccc1NC(=O)c1ccc2nc(CCc3ccccc3)oc2c1,-6.51% (inactive),–
O=C(Nc1ccc(F)cc1F)c1ccc2c(=O)n3c(nc2c1)CCCCC3,0% (inactive),–
CCc1ccc(NC(=O)CN2CCSc3ccc(S(=O)(=O)N4CCCC4)cc32)cc1,8.88% (inactive),–
Cc1nn2c(=O)cc(COC(=O)c3cccc(NC(=O)COc4ccccc4Cl)c3)nc2s1,-1.25% (inactive),–
Cc1nnc(SCC2=C(C(=O)O)N3C(=O)C(NC(=O)Cn4nc(C)c(Cl)c4C)C3SC2)s1 (stereo unspecified),0% (inactive),–
CCCCNc1ccc(-c2nc(-c3ccncc3)no2)cc1[N+](=O)[O-],0% (inactive),–
O=C(Nc1ccc2nc(SCCOc3ccccc3Cl)sc2c1)c1ccco1,-0.521% (inactive),–
N#Cc1nc(Nc2cc(F)cc(Cl)c2)nc(NC2CCCC2)n1,-1.72% (inactive),–

SMILES,"activity change, negative = inhibition",Potency
COc1ccc(C2Nc3ccccc3C(=O)N2Cc2ccccc2)cc1COc1ccc(C(N)=O)cc1 (stereo unspecified),-0.753% (inactive),–
Cc1ccccc1Nc1nc(-c2cccnc2)cs1,–,100 µM (active)
Oc1c(C(c2ccc(F)cc2)N2CCN(Cc3ccccc3)CC2)sc2nc(-c3ccco3)nn12 (stereo unspecified),2.6% (inactive),–
O=C(CSc1nc2ccccc2c(=O)[nH]1)Nc1nc(-c2ccc(Br)cc2)cs1,–,12.6 µM (active)
CCc1ccc(CNC(=O)CCc2nc(-c3cccs3)no2)cc1,1.31% (inactive),–
Cc1cc(=O)oc2cc(NC(=O)C(C)Oc3ccccc3)ccc12 (stereo unspecified),–,56.2 µM (active)
NC(=O)CSc1nnc(NC(=O)c2ccc(Br)o2)s1,–,56.2 µM (active)
Cc1ccc2nc(-c3ccc(O)cc3)c(Nc3ccc4c(c3)OCO4)n2c1,6.98% (inactive),–
O=C(CCNC(=O)c1ccccc1)NN=Cc1ccc(Br)o1,–,14.1 µM (active)
Cc1ccc(CCC(=O)Nc2ncc(Cc3cc(Cl)ccc3Cl)s2)o1,2.56% (inactive),–
COc1ccc(S(=O)(=O)NCC(c2ccc(N(C)C)cc2)N2CCc3ccccc32)cc1OC (stereo unspecified),13.8% (inactive),–
CCOC(=O)c1ccc(NC(=O)c2c(NCc3cccc(OC)c3)sc3c2CCC3)cc1,7.58% (inactive),–
Cc1ccc2ccc3c(c2n1)NS(=O)(=O)c1ccccc1-3,3.91% (inactive),–
CCn1c(COc2ccccc2)nnc1SCC(=O)NCc1ccco1,-2.53% (inactive),–
COc1ccc(/C=C2\SC(=S)N(CCC(=O)Nc3ccccn3)C2=O)cc1OC,5.5% [at 0.0935 µM] (inactive),–
COc1ccc(NC(=O)CSc2nc(NS(=O)(=O)c3ccc(C)cc3)cc(=O)[nH]2)cc1,–,20 µM (active)
Fc1ccccc1Oc1ncnc2c1oc1ccccc12,-2.45% (inactive),–
CCC(=O)Nc1cccc(-c2nc3cc(C)ccc3o2)c1,5.69% (inactive),–
Nc1ccc2c3c(cccc13)C(=O)NC2=O,–,inactive and 50.1 µM (active)
Cc1ccc(C(=O)NC2CCN(C#N)CC2)cc1,1.25% (inactive),–
O=S(=O)(c1ccc2c(c1)OCCCO2)N1CCN(S(=O)(=O)c2c(F)cccc2F)CC1,-2.34% (inactive),–
O=C(COc1ccccc1Cl)Nc1ccc2nc(SCC(=O)N3CCCC3)sc2c1,3.65% (inactive),–

SMILES,"activity change, negative = inhibition",Potency
Cc1ccc(C(=O)COC(=O)C(Cc2c[nH]c3ccccc23)NC(=O)c2ccc(Br)cc2)cc1 (stereo unspecified),0.948% (inactive),–
N#Cc1ccc(OC2=NS(=O)(=O)c3ccccc32)cc1,-0.673% (inactive),–
Cc1ccc(-c2nn3c(=O)cc(CN4CCN(C(=O)Nc5cccc(C(F)(F)F)c5)CC4)nc3s2)cc1,8.11% (inactive),–
CN(CCOc1ccccc1)C(=O)c1cc(-c2ccco2)nc2ccccc12,-10% (inactive),–
CC(C)NC(=O)C(=O)N/N=C/c1ccco1,-10.5% (inactive),–
COc1ccc(C2Nc3ccccc3C(=O)N2Cc2ccc(Cl)cc2)cc1COc1ccc(NC(C)=O)cc1 (stereo unspecified),-0.0444% (inactive),–
Cc1ccc(-c2nc3ccccn3c2Nc2ccc(F)cc2)o1,4.27% (inactive),–
Cc1ccc(C2C=C(c3ccc(Cl)cc3)Nc3nc(NC(=O)CCC(=O)O)nn32)cc1 (stereo unspecified),6.98% (inactive),–
C=CCCN(C(Cc1ccccc1)C(=O)OC)S(=O)(=O)c1cc(Br)ccc1Br (stereo unspecified),-9.71% (inactive),–
O=C1CCc2cc(S(=O)(=O)Nc3cccc(Oc4ccccc4)c3)ccc2N1,2.51% (inactive),–
CCN(CC)c1nc(C#N)nc(OC)n1,-0.0347% (inactive),–
CCOC(=O)c1scc(-c2ccccc2)c1S(=O)(=O)Nc1ccccc1F,1.95% (inactive),–
O=C(CNC(=O)c1ccccc1)OC(C(=O)Nc1cc([N+](=O)[O-])ccc1F)c1ccccc1 (stereo unspecified),-0.0203% (inactive),–
CC1(C)CCc2cc(S(=O)(=O)N3CCN(c4nc(-c5cccs5)nc5ccccc45)CC3)ccc2O1,1.18% (inactive),–
Brc1nc2ncnc(NCc3ccco3)c2[nH]1,1.07% (inactive),–
COc1ccc(C2Nc3ccccc3C(=O)N2Cc2ccco2)cc1COc1cccc(NC(C)=O)c1 (stereo unspecified),-0.885% (inactive),–
Cc1cc(=O)oc2cc(OC(C)C(=O)Nc3ccc(N4CCOCC4)cc3)ccc12 (stereo unspecified),2.14% (inactive),–
O=C1N/C(=C/c2cccn2-c2ccccc2)C(=O)N1c1cccc(Cl)c1,2.82% (inactive),–
COc1cc(F)c(S(=O)(=O)N2CCCN(S(=O)(=O)c3ccc(N)cc3)CC2)c(F)c1,2.59% (inactive),–
Cc1ccc(CCNC(=O)c2ccc(CS(=O)(=O)Cc3cccc(C)c3)o2)cc1,5.2% (inactive),–
O=C(NCc1ccccn1)c1ccc2nc(-c3ccco3)c(-c3ccco3)nc2c1,–,8.91 µM (active)
COc1ccc(NC(=O)CSc2nc3ccccc3[nH]2)cc1,1.95% (inactive),–

# — PubChem BioAssay AID485290 (National Center for Advancing Translational Sciences (NCATS), 2010)
